A short description of assay [1]: small molecules captured by biotinylated probe aFSTL3 – biochemical, small-molecule microarray, fluorescence 635/667, stem cell growth factor project, primary screen (AID 1064).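 Also: measures binding of the biotinylated anti-FSTL3 antibody to printed compounds.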 The note with it: higher = more signal.
Assay [2] is described as follows: binders from COS7 lysate, DM2A8 probe, primary screen, torsin A project, cell lysate, small-molecule microarray, fluorescence 635/667 (AID 1065). Particulars: higher = more signal, COS7 lysate expressing mutant human TOR1A.
Assay [3] in a line: small molecules captured by biotinylated probe aFGF2 – biochemical, small-molecule microarray, fluorescence 635/667, stem cell growth factor project, primary screen (AID 1067).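 Also: measures binding of biotinylated aFGF2 protein to printed compounds on slides; z-score merges feature fluorescence and signal-to-noise across triplicate slides.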 Particulars: higher = more signal.
Assay [4] can be described thus: small molecules captured by biotinylated probe aFGF10 – biochemical, small-molecule microarray, fluorescence 635/667, stem cell growth factor project, primary screen (AID 1071).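 Also: score merges 667 nm spot intensity and signal to noise from triplicate slides.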 Particulars: higher = more signal.
Assay [5] addresses Neurogenic locus notch homolog protein 2 (Homo sapiens) (UniProt Q04721). The assay is described as follows: small molecules binding Notch2 protein – biochemical, small-molecule microarray, 635 nm fluorescence, stem cell growth factors, primary screen (AID 1073). Particulars: higher = more signal.
The target in assay [6] is Pro-neuregulin-1, membrane-bound isoform (Homo sapiens) (UniProt Q02297). The assay is described as follows: small molecules binding neuregulin-1 protein – biochemical, small-molecule microarray, fluorescence 635/667, psychiatric disease protein project, primary screen (AID 1075).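 Also: score combines 667 nm spot fluorescence with signal to noise.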 Particulars: NRG1 binding, 635 nm fluorescence, higher = more signal.
Assay [7] has as its system Neuregulin-1 EGF-like domain. The assay is described as follows: small molecules binding NRG1 EGF domain – biochemical, small-molecule microarray, 635 nm fluorescence, primary screen (AID 1081).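 Also: binding of the protein to compounds printed on small-molecule microarray slides.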 The note with it: higher = more signal.
A short description of assay [8]: FRG1 expression reporter modulators in myotubes – cell-based, C2C12 myotubes, firefly/Renilla luciferase, luminescence, FRG1 inhibition for FSHD, primary screen (AID 1084). Particulars: FRG1 promoter luciferase, higher = more signal, called active from +8 up or from −8 down.
The nature of assay [9]: small molecules captured by biotinylated probe aFST – biochemical, small-molecule microarray, fluorescence 635/667, stem cell growth factor project, primary screen (AID 1086).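 Also: score merges 667 nm fluorescence with signal-to-noise of each printed compound spot.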 Particulars: higher = more signal.
Assay [10] can be described thus: binders of probe aHhip on microarray, primary screen, stem cell growth factor project, biochemical, small-molecule microarray, fluorescence 635/667 (AID 1087).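 Also: score merges spot fluorescence at 667nm with spot signal to noise ratio.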 Particulars: higher = more signal.
Assay [11] has as its system PRMT1 (protein arginine N-methyltransferase 1). The assay is described as follows: small molecules binding arginine methyltransferase PRMT1 – biochemical, small-molecule microarray, 635 nm fluorescence, primary screen (AID 1088).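 Also: binding of Prmt1 protein to compounds spotted on small-molecule microarray slides.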 Particulars: higher = more signal.
Assay [12] is described as follows: growth effects on S. cerevisiae YJM789 – YJM789 clinical isolate, OD600, 24 h, basal, primary screen (AID 1089).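 Also: growth of clinical yeast isolate S. cerevisiae YJM 789 seeded 1000 cells per well; test concentration not given here.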 Particulars: higher = more signal, called active from +8 up or from −8 down.
Assay [13] in a line: S. pombe growth modifiers, basal conditions – strain 972, OD600, 24 h, no modulator, primary screen (AID 1090).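 Also: basal condition with compound alone and no growth modifier present; test concentration not given here.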 The note with it: S. pombe 972 growth, higher = more signal, called active from +8 up or from −8 down.
The nature of assay [14]: budding yeast growth modifiers under rapamycin – strain BY4716, OD600, 96 h, primary screen (AID 1091). Also: test concentration not given here. Particulars: S. cerevisiae BY4716 + rapamycin, higher = more signal, called active from +8 up or from −8 down.
Assay [15] deals with Torsin-1A-interacting protein 2 (Homo sapiens) (UniProt Q8NFQ8). The assay is described as follows: small molecules binding lysate-expressed LULL1 – cell lysate, human LULL1 lysate, 635/667 nm fluorescence, primary screen (AID 1092).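 Also: score merges per-feature 667 nm fluorescence with signal-to-noise.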 Particulars: small-molecule microarray, hLULL1 lysate binding, 635 nm fluorescence; higher = more signal.
The nature of assay [16]: optical density change of DRC41 E. coli – strain DRC41, OD650, 24 h, E. coli filamentation project, primary screen (AID 1093).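 Also: MC1000 strain lacking acrAB efflux and sulA so SOS filamentation is blocked; test concentration not given here.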 The note with it: E. coli DRC41 growth, higher = more signal, called active from +8 up or from −8 down.
Assay [17] is described as follows: probe aLefty2 binding to arrayed compounds – biochemical, biotinylated probe, 635/667 nm fluorescence, primary screen (AID 1094).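 Also: score merges spot fluorescence near 667 nm with spot signal-to-noise ratio.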 The note with it: small-molecule microarray, higher = more signal.
For assay [18], the system named is Noggin (protein binding on small-molecule microarray). The assay is described as follows: small molecules binding Noggin protein – biochemical, 635/667 nm fluorescence, primary screen (AID 1095).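 Also: score merges 667 nm feature fluorescence with signal to noise over triplicate slides.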 The note with it: 635 nm fluorescence, higher = more signal.
Assay [19] concerns the target Neurogenic locus notch homolog protein 3 (Homo sapiens) (UniProt Q9UM47). In words: small molecules binding NOTCH3 protein – biochemical, 635/667 nm fluorescence, primary screen (AID 1096). The note with it: small-molecule microarray, 635 nm fluorescence, higher = more signal.
Assay [20] is described as follows: probe aEGFR binding to arrayed compounds – biochemical, biotinylated probe, 635/667 nm fluorescence, primary screen (AID 1097).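 Also: probe is a biotinylated anti-EGFR antibody binding compounds printed on slides; score combines fluorescence near 667 nm and signal to noise of each spot.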 Particulars: small-molecule microarray, higher = more signal.

SMILES strings stand for the structures. The source made the active and inactive calls.

Chain of Neurogenic locus notch homolog protein 2 (Homo sapiens) (Q04721 whole entry, looked up, canonical isoform): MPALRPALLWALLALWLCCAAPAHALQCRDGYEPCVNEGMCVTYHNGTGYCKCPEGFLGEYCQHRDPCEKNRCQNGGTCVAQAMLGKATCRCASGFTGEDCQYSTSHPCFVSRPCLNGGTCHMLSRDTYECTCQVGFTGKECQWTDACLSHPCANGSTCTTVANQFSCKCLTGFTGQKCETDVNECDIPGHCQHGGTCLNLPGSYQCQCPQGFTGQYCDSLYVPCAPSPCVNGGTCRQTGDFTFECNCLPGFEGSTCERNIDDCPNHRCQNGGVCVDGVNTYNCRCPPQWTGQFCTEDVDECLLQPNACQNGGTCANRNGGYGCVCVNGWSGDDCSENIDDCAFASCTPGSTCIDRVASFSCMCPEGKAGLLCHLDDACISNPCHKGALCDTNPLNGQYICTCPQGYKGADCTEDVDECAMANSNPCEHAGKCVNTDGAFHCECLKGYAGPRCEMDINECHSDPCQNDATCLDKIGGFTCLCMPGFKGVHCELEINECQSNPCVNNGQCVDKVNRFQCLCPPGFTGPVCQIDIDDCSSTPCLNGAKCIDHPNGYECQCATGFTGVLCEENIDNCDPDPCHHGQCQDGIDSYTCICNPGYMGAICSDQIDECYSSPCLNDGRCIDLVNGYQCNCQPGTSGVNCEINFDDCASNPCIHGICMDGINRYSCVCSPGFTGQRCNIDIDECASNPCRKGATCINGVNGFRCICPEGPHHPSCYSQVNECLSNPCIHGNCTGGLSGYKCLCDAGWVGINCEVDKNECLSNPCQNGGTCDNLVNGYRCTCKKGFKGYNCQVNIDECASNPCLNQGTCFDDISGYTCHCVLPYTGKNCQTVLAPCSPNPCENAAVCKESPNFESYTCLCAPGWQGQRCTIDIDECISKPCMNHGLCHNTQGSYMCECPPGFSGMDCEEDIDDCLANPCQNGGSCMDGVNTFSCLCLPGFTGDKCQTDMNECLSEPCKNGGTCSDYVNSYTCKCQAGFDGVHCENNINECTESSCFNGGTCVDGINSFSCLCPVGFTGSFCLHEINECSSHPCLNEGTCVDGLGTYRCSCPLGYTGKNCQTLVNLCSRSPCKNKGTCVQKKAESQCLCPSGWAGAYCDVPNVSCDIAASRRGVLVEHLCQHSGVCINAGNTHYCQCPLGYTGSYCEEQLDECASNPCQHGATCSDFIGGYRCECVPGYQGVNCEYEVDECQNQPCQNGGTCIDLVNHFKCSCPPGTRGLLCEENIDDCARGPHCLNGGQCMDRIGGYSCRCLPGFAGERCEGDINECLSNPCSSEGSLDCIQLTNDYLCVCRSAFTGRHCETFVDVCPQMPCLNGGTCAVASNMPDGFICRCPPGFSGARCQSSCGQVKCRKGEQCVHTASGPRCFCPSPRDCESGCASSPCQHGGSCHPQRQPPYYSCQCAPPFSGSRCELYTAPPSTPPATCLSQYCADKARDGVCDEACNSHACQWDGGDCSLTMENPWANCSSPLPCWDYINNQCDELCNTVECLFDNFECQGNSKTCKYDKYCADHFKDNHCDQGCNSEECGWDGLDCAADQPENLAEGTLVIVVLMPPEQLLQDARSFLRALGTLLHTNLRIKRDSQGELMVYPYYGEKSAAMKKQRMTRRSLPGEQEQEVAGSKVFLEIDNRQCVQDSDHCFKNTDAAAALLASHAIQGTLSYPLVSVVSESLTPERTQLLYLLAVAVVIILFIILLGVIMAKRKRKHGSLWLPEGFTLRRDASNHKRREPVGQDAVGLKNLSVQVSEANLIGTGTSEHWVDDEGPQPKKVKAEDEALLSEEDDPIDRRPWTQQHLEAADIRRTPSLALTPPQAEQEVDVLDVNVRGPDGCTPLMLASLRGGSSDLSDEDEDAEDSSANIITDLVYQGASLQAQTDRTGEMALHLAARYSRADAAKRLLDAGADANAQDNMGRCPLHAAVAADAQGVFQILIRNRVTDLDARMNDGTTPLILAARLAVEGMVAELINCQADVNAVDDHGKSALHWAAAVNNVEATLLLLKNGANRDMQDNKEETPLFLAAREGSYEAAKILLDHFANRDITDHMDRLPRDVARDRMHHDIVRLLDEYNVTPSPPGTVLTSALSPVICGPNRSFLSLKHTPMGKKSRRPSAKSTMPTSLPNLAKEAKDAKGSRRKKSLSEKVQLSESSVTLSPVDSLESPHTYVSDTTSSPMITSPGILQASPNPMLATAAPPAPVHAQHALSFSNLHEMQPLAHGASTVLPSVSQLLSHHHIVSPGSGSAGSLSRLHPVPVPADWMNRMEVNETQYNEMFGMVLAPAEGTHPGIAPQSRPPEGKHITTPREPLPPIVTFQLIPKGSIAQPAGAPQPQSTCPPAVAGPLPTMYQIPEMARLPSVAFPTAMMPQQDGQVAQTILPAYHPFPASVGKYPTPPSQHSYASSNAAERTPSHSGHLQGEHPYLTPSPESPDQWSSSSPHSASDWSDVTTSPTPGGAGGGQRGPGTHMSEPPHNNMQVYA
Chain of Pro-neuregulin-1, membrane-bound isoform (Homo sapiens) (Q02297 whole entry, looked up, the tested form may be a part, canonical isoform): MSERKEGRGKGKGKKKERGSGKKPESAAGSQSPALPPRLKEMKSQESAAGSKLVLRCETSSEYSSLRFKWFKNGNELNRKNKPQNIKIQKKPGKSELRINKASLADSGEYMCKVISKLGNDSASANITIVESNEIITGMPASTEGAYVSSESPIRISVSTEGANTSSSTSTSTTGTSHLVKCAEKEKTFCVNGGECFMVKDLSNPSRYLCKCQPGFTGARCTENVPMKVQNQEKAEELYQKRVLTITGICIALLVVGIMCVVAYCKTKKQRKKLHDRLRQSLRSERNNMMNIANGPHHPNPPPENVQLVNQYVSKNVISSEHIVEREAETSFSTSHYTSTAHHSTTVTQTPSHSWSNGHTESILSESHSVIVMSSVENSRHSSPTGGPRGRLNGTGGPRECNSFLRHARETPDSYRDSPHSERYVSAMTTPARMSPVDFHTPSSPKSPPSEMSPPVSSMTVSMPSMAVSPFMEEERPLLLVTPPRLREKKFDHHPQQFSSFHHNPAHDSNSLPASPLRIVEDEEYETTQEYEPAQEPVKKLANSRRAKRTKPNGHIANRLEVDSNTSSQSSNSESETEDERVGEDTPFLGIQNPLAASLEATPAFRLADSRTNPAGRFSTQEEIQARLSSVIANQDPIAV
Chain of Torsin-1A-interacting protein 2 (Homo sapiens) (Q8NFQ8 whole entry, looked up): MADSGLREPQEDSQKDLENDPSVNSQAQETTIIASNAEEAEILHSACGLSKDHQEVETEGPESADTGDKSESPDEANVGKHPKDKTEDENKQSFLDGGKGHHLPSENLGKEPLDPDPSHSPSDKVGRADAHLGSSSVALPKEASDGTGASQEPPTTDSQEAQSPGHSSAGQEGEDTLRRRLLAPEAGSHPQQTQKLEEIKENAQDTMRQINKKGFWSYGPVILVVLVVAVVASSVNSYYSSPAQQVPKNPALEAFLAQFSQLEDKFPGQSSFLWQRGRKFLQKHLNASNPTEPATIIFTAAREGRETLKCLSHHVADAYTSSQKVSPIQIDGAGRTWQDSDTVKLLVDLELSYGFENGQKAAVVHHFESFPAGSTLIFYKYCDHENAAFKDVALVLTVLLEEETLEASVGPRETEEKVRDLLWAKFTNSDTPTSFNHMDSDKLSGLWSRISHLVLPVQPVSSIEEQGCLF

As for `CCOC(=O)[C@H]1C/C=C/C[C@H](C(=O)OCC)C(=O)O[C@H]2[C@@H](OC)O[C@H](CO)[C@@H](OC(=O)c3ccc(Br)cc3)[C@@H]2OC1=O`, the composite z-score in assay [1] was 0.0086; in assay [2] it was 0.014; in assay [3], -0.0459; in assay [4], -0.0304; in [5] it was -0.0686; in assay [6], 0.132. For the same molecule, the composite z-score in [7] was 0.517; in assay [9], -0.0976; in assay [10], 0.0566; in [11], 0.419; in [15] it was 0.796; in [17] it was -0.0653. In addition, the composite z-score in assay [18] is 0.197; in assay [19], 0.415; in assay [20], -0.116. Also, the z-score in [8] was -0.0847 (inactive); in assay [12] it was -0.436 (inactive); in [13], -0.316 (inactive); in assay [14] it was 2.17 (inactive); in assay [16] it was -0.67 (inactive).
Turning to `O=C1OCCC=C[C@H]2OC34C=CCN(CCN5CCOCC5)C(=O)[C@H]3N(CCCCCO)C(=O)[C@@H]4C12` (stereo not given in full), the composite z-score is -0.391 in assay [1]; 1.84 in [2]; -0.203 in assay [3]; 0.0681 in [4]; -0.419 in assay [5]; 1.06 in assay [6]. Also, the composite z-score was 1.42 in assay [7]; -0.324 in [9]; -0.0994 in assay [10]; 1.48 in [11]; 3.34 in [15]; -0.138 in assay [17]. For the same molecule, the figures for the composite z-score in assay [18], in [19] and in [20] were 0.0669, 0.193 and -0.158, respectively. Moreover, the z-score in assay [8] is -0.521 (inactive); in assay [12], -0.776 (inactive); in assay [13], -0.0455 (inactive); in assay [14], -0.379 (inactive); in assay [16] it was 0.444 (inactive).
Consider `C=CCN1C(=O)[C@]2(O[C@H](CCO)[C@@H]([Si](C)(C)c3ccc(OC)cc3)[C@@H]2C)c2cc(N(C=O)c3ccccc3)ccc21`, for which the composite z-score was 0.0147 in assay [1]; 0.109 in assay [2]; -0.0583 in assay [3]; 0.26 in assay [4]; 0.425 in assay [5]; 0.495 in assay [6]. Also, the composite z-score is 0.903 in assay [7]; 0.359 in assay [9]; 0.0021 in assay [10]; 1.47 in assay [11]; 1.19 in assay [15]; -0.121 in [17]. Moreover, the composite z-score in assay [18] was -0.0888; in [19], 0.649; in [20], -0.0947. The z-score in [8] is -2.69 (inactive); in [12] it was 1.28 (inactive); in assay [13] it was 0.859 (inactive); in assay [14], 36.9 (active); in [16], 1.03 (inactive).
Consider `CCOC(=O)C[C@H]1[C@H](OC(=O)c2ccc(C(=O)c3ccccc3)cc2)[C@@H](NC(=O)c2ccccc2)c2cc(OCCCO)ccc2N1C(=O)c1ccccc1`, for which the composite z-score in [1] was -0.481; in [2], 0.0554; in [3], -0.0376; in assay [4], 0.683; in assay [5], 0.783; in [6] it was 0.636. The composite z-score is 0.935 in assay [7]; 0.204 in assay [9]; 0.0053 in assay [10]; 0.844 in assay [11]; 1.72 in assay [15]; -0.0154 in [17]. Further, the composite z-score came out at 0.508 in assay [18], 1.01 in assay [19] and 0.121 in assay [20]. In addition, the z-score in [8] is -1.48 (inactive); in assay [12], -0.178 (inactive); in assay [13], 0.801 (inactive); in assay [14] it was -0.536 (inactive); in [16], -0.448 (inactive).
As to `[N-]=[N+]=NCc1ccccc1[C@@H]1OC(c2ccc(OCCCO)cc2)=N[C@]1(CCS(=O)(=O)c1ccccc1)C(=O)N1CCCCC1`, the composite z-score was 0.0217 in [1]; -0.267 in assay [2]; 0.0714 in assay [3]; 0.398 in assay [4]; 1.66 in assay [5]; 2.13 in [6]. For the same molecule, the composite z-score in [7] is 1.28; in [9], 1.69; in [10], -0.26; in assay [11], 1.56; in assay [15], 2.94; in assay [17] it was 0.0563. Moreover, the figures for the composite z-score in assay [18], in assay [19] and in [20] were 0.36, 1.02 and 0.208, respectively. The z-score in assay [8] was -0.0344 (inactive); in [12], -0.238 (inactive); in assay [13], 0.454 (inactive); in [14] it was 1.44 (inactive); in [16], 0.622 (inactive).

The record behind these values is PubChem BioAssay.
